These results are taken from PubChem BioAssay (Tox21).

Test [1] is described as follows: Nuclear factor erythroid 2-related factor 2/antioxidant responsive element (Nrf2/ARE) small molecule agonists: qHTS cell viability counter screen in human keratinocytes (AID 1919968; active = well fitted curve in the direction sought with a large enough effect in the repeat runs; an effect the other way counts as inactive or inconclusive; note: nearly all actives have a fitted effect of over 55% in size). The method, boiled down:
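In human HaCaT keratinocytes stably expressing an ARE-driven luciferase, compound exposure lasted 23 h at 37 C under 5% CO2. Viable cells are quantified with a protease-based fluorogenic reagent (CellTiter-Fluor) read 1 h after addition.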
(Quantitative high-throughput screening tests each substance at several concentrations.)

In test [2] the target is Gonadotropin-releasing hormone receptor (Homo sapiens) (UniProt P30968). Kind of test: Human gonadotropin-releasing hormone receptor (GnRHR) small molecule agonists, calcium flux assay in GnRHR-HEK293 cells (AID 1920063). Note: nearly all actives have a fitted effect of over 35% in size. The method, boiled down:
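Intracellular calcium rise is the read-out: engineered human GnRHR HEK293 cells, dye-loaded, are exposed to DMSO-dissolved compounds and fluorescence at Ex/Em 480/540 is tracked for 3 min.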

In test [3] the target is KiSS-1 receptor (Homo sapiens) (UniProt Q969F8). Kind of test: Human kisspeptin (KISS1R) small molecule agonists, calcium flux assay in KISS1R-HEK293 cells (AID 1920064; active = well fitted curve in the direction sought with a large enough effect in the repeat runs; an effect the other way counts as inactive or inconclusive). The method, boiled down:
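Concentration-response testing used 15 concentrations in triplicate on human KISS1R-expressing HEK293 cells. Calcium-dependent fluorescence (Ex/Em 480/540) was followed kinetically for 3 min after compound transfer.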
Background: Calcium flux is commonly read through the fluorescence of an indicator in the cells.

Test [4] can be described thus: G protein-coupled receptor (GPCR) small molecule agonists, calcium flux assay: HEK293 wild type cell line counter screen (AID 1920065). The method, boiled down:
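Fluorescence intensity signals activation. After overnight (18 h) culture and a 1 h calcium dye load at 37 C, compounds are added by pin tool and the plate read at 480/540 nm for 3 min in 1 s steps.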

Test [5] in a line: p53 small molecule agonists, cell-based qHTS assay with human liver microsomes (AID 1963577). The method, boiled down: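 Fluorescence of the beta-lactamase reporter in p53RE-bla cells, detected with LiveBLAzer substrate (2 h, room temperature, dark), served as the read-out after 16 h compound exposure at 37 C with human liver microsomes and NADPH, each 0.5 mg/mL final.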
The nature of test [6]: p53 small molecule agonists, cell-based qHTS assay with human liver microsomes: qHTS cell viability counter screen (AID 1963579). Note: nearly all actives have a fitted effect of over 45% in size. The method, boiled down: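 Cytotoxicity counter screen: p53RE-bla, 4,000 cells/well; 5 h settle, 37 C/5% CO2; cpd + HLM 0.5 mg/mL + NADPH 0.5 mg/mL (final); 16 h, 37 C; CellTiter-Glo, 30 min RT, luminescence.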
A short description of test [7]: p53 small molecule agonists, cell-based qHTS assay with rat liver microsomes: qHTS cell viability counter screen (AID 1963580). Note: nearly all actives have a fitted effect of over 45% in size. In short, it runs like this:
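Rat liver microsome (0.5 mg/mL final) and NADPH (0.5 mg/mL final) co-incubation with compounds for 16 h at 37 C on HCT-116 p53RE-bla cells; cytotoxicity taken from intracellular ATP luminescence.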

Test [8] in a line: p53 small molecule agonists, cell-based qHTS assay: qHTS cell viability counter screen (AID 1963581). Note: nearly all actives have a fitted effect of over 45% in size. The method, boiled down: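 Luminescence from CellTiter-Glo, reflecting ATP content, serves as the cytotoxicity measure; it is taken after the 2 h reporter substrate step in HCT-116 p53RE-bla cells dosed for 16 h at 37 C.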
Test [9] in a line: p53 small molecule agonists, cell-based qHTS assay (AID 1963582; active = well fitted activation curve with a large enough effect in the signal ratio in the repeat runs, not every such curve was filed as active; the % refers to the signal ratio). In short, it runs like this: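 After plating, p53RE-bla cells sat 5 h in the incubator; compounds or DMSO vehicle were pinned in; a 16 h incubation at 37 C followed; FRET substrate was added and, 2 h later at RT, fluorescence was measured.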
The target in test [10] is 5-hydroxytryptamine receptor 2A (Homo sapiens) (UniProt P28223). Kind of test: 5-hydroxytryptamine receptor 2A (HTR2A) small molecule antagonists, cell-based qHTS assay (AID 1963586). Note: nearly all actives have a fitted effect of over 45% in size. In short, it runs like this:
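CHO cells stably expressing human HTR2A were plated for 18 h at 37 C, then loaded with calcium dye for 1 h. Compounds were preincubated 5 min at room temperature before DOI (4 nM solution) was added. Kinetic fluorescence was read for 3 min.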

For test [11] the target is unchanged. Kind of test: 5-hydroxytryptamine receptor 2A (HTR2A) small molecule agonists, cell-based qHTS assay (AID 1963587). Note: nearly all actives have a fitted effect of over 30% in size. Note: potency is the fitted concentration of half-maximal effect. In short, it runs like this:
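Kinetic calcium-flux fluorescence (2 min, 1 sec intervals) after compound addition in agonist mode. HTR2A-CHO cells were cultured 18 h, then dye-loaded 1 h at 37 C.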

Test [12] has as its target Muscarinic acetylcholine receptor M1 (Homo sapiens) (UniProt P11229). Kind of test: Cholinergic receptor muscarinic 1 (CHRM1) small molecule antagonists, cell-based qHTS assay (AID 1963588). Note: nearly all actives have a fitted effect of over 40% in size. Note: potency is the fitted concentration of half-maximal effect. The method, boiled down: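 Compounds were tested at 15 concentrations in three independent runs. Dye-loaded CHRM1-CHO cells were exposed 5 min at room temperature before stimulation by acetylcholine added at 50nM. Intracellular calcium was read kinetically on FDSS for 3 min.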

Test [13] shares this target. Kind of test: Cholinergic receptor muscarinic 1 (CHRM1) small molecule agonists, cell-based qHTS assay (AID 1963589). Note: nearly all actives have a fitted effect of over 35% in size. In short, it runs like this:
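Fluorescent calcium dye reports M1 activation in stably transfected CHO cells. Compounds, 15 concentrations, added after 1 h dye loading at 37 C; kinetic reading at 1 sec intervals.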

Test [14] in a line: p53 small molecule agonists, cell-based qHTS assay with rat liver microsomes (AID 1963578). The method, boiled down: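 Cells carrying a p53 response element–beta-lactamase reporter were plated and rested 5 h, then dosed with compound in DMSO plus rat liver microsomes and NADPH, each at 0.5 mg/mL final. After 16 h at 37 C, LiveBLAzer substrate was added for 2 h.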
Test [15] is described as follows: cAMP Responsive Elements (CRE) small molecule agonists, cell-based qHTS assay (AID 1963590). In short, it runs like this:
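Compound exposure lasted 3 h at 37 C/5% CO2 in CRE-bla HEK 293T cells grown in assay medium with 10% dialyzed FBS and 25 mM HEPES. Reporter signal came from LiveBLAzer B/G FRET substrate, 2 h, room temperature.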

The nature of test [16]: cAMP Responsive Elements (CRE) small molecule antagonists, cell-based qHTS assay (AID 1963591; active = well fitted inhibition curve with a large enough effect in the signal ratio in the repeat runs, not every such curve was filed as active; the % refers to the signal ratio). In short, it runs like this:
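Stimulation used NKH477 at a final 0.25 uM for 3 h in compound-treated CRE-bla HEK293T cells, seeded 18 h beforehand. Reporter activity was measured with LiveBLAzer B/G FRET substrate after 2 h at room temperature.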

For test [17], the target named is Beta-2 adrenergic receptor (Homo sapiens) (UniProt P07550). Kind of test: Adrenergic beta2 receptor (ADRB2) small molecule antagonists, cell-based qHTS assay (AID 1963592). Note: series mostly up to about 92 µM; nearly all actives have a fitted effect of over 50% in size. In short, it runs like this: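 Assay format: CHO-ADRB2 cells, 18-20hr seeding at 37C/5% CO2, then compound plus 1nM isoproterenol agonist mix for 0.5hr RT. Homogeneous time-resolved fluorescence cAMP detection after 1hr, expressed as 665/615 nm ratio.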
Chain of Beta-2 adrenergic receptor (Homo sapiens) (P07550 whole entry, looked up): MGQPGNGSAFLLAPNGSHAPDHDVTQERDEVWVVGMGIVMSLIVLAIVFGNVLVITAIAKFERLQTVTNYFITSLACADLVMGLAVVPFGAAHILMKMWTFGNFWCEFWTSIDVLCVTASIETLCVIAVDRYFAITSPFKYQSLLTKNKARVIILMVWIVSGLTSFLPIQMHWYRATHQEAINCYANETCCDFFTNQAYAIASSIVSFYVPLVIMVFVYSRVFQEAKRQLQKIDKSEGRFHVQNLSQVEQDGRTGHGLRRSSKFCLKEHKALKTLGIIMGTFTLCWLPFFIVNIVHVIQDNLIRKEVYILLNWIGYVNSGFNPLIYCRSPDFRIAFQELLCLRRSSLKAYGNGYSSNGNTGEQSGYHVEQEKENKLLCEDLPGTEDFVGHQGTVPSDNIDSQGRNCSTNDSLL

Test [18] concerns the target D(2) dopamine receptor (Homo sapiens) (UniProt P14416). Kind of test: Dopamine D2 receptor (DRD2) small molecule antagonists, cell-based qHTS assay (AID 1963595; active = well fitted inhibition curve with a large enough effect in the signal ratio in the repeat runs, with a control signal flat; the % refers to the signal ratio). In short, it runs like this:
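Stable D2 receptor HEK293 line, 24 h after seeding. Compound preincubated 10 min, then quinpirole (12 nM) with forskolin analogue NKH477 (200 nM), 30 min, room temperature. Detection by time-resolved FRET of cAMP.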

The target is the same in test [19]. Kind of test: Dopamine D2 receptor (DRD2) small molecule agonists, cell-based qHTS assay (AID 1963594). Note: nearly all actives have a fitted effect of over 35% in size. The method, boiled down: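 cAMP accumulation in DRD2-HEK293 cells measured by HTRF after 1 h detection; compounds added 10 min before NKH477 (200nM […]) forskolin-analogue stimulation, 30 min at room temperature, with Ro20-1724 present at 0.1 mM final.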

Test [20] concerns the target Beta-2 adrenergic receptor (Homo sapiens) (UniProt P07550). Kind of test: Adrenergic beta2 receptor (ADRB2) small molecule agonists, cell-based qHTS assay (AID 1963593).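 Note: CHO cells stably overexpressing human ADRB2.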 The method, boiled down: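 CHO cells stably over-expressing ADRB2 were plated overnight at 37C, then dosed with compounds plus a stimulation mix containing 100uM IBMX and 25uM Ro-20-1724 for 0.5hr at room temperature. cAMP was measured by HTRF competition, 1hr.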

A number with no mark means an inactive call. Inconclusive results are not listed. Calls of active or inactive are those of the source. Unless noted, calls come from the whole dose curve.

Chain of 5-hydroxytryptamine receptor 2A (Homo sapiens) (P28223 whole entry, looked up): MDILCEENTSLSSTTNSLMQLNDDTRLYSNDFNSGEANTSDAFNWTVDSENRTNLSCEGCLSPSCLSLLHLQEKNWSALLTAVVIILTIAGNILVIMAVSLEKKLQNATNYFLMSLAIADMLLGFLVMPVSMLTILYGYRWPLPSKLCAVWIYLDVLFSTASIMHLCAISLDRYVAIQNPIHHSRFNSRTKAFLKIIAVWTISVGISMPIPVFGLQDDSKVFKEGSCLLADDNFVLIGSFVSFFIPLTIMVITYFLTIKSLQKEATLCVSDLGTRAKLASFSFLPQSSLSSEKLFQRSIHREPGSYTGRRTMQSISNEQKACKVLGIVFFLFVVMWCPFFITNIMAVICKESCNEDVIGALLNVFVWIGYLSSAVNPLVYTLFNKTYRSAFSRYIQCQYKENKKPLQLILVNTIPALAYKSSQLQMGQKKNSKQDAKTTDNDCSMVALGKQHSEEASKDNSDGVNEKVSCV
Chain of KiSS-1 receptor (Homo sapiens) (Q969F8 whole entry, looked up): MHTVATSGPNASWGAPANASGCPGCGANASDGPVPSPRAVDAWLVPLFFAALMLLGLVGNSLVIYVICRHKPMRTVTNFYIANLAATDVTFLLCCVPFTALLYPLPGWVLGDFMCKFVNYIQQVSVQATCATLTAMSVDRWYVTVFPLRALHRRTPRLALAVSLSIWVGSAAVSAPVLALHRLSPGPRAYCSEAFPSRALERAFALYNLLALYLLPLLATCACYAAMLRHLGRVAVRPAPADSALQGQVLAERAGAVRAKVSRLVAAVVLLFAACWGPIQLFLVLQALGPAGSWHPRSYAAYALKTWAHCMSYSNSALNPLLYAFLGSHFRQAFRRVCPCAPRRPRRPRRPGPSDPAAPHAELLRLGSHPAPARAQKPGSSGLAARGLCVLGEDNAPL
Chain of D(2) dopamine receptor (Homo sapiens) (P14416 whole entry, looked up): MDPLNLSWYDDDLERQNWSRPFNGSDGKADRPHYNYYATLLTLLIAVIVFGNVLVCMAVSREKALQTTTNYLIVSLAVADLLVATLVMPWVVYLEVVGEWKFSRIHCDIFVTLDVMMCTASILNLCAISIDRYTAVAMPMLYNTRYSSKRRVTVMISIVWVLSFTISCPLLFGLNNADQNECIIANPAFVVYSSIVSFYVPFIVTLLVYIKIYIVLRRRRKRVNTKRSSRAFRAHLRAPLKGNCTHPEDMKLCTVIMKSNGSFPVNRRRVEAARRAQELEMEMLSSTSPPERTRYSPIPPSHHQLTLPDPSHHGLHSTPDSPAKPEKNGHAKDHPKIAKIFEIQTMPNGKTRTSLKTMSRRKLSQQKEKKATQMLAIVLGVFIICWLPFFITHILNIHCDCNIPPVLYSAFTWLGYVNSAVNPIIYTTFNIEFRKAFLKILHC
Chain of Muscarinic acetylcholine receptor M1 (Homo sapiens) (P11229 whole entry, looked up): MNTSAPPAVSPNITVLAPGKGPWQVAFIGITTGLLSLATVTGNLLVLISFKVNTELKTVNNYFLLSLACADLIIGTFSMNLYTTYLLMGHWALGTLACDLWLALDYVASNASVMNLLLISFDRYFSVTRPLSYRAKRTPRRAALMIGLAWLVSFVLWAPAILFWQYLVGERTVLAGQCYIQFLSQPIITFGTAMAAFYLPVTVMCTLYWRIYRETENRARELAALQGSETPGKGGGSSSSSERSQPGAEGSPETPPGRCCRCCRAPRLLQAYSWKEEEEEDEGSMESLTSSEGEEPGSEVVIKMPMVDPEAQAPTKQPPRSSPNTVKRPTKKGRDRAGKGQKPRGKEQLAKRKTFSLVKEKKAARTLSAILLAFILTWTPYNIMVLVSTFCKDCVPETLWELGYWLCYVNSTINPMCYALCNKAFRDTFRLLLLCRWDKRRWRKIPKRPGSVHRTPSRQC
Chain of Gonadotropin-releasing hormone receptor (Homo sapiens) (P30968 whole entry, looked up): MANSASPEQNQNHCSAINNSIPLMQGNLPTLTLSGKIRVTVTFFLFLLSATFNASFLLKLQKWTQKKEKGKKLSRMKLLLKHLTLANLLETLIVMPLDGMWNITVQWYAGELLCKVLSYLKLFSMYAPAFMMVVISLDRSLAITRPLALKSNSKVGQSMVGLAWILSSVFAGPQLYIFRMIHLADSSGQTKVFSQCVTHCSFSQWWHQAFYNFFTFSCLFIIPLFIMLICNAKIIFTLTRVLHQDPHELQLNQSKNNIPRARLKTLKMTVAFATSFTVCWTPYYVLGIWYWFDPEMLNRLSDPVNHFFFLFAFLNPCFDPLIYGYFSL

On to `CC(C(=O)O)c1ccc(C(=O)c2cccs2)cc1` (centres undefined), for which the Potency entry in test [1], in [2], in test [3], in test [4], in test [5] and in test [6] was “inactive” in each case. Further, the Potency result in test [7], in test [8], in [9], in [10], in test [11] and in [12] was “inactive” throughout. In addition, in test [13], the Potency entry is “inactive”.
Turning to `Clc1ccc(C(Cn2ccnc2)OCc2ccc(Sc3ccccc3)cc2)c(Cl)c1` (centres undefined), the Potency result in test [1], in [2], in test [3], in [4], in [14] and in [6] was “inactive” in each case. The Potency result in test [7], in test [8], in test [9], in test [12], in test [15] and in test [16] was “inactive” throughout. Moreover, the Potency entry in test [17] and in test [18] was “inactive” each time.
Turning to `Cc1ccc(Cl)cc1N`, the Potency entry in test [1], in test [2], in [3], in [4], in test [5] and in test [6] was “inactive” each time. For the same molecule, the Potency entry in test [7], in test [8], in test [9], in test [10], in [11] and in test [12] was “inactive” in each case. Besides, the Potency entry in test [15], in test [16], in [17] and in test [19] was “inactive” in each case.
On to `CC(C)c1cccc(C(C)C)c1N1C(=O)c2ccc(O)cc2C1=O`, for which the Potency entry in test [1], in test [2], in test [3], in test [4], in test [5] and in [10] was “inactive” each time. For the same molecule, the Potency result in test [17], in test [20], in test [19] and in test [18] was “inactive” throughout. Further, the Potency in [11] is 43.6 µM (active); in test [12] it was 37.5 µM (active).
`NC(=O)Nc1nc2ccccc2[nH]1`: the Potency result in [1], in [2], in test [3], in test [4], in test [14] and in test [6] was “inactive” each time. Also, the Potency result in test [7], in [8], in test [9], in test [10], in test [11] and in test [12] was “inactive” in each case. The Potency entry in [13], in test [15], in test [16], in test [17], in test [20] and in test [19] was “inactive” throughout. Besides, in [18], the Potency result is “inactive”.
In the case of `CC1(C)C(=O)N(Br)C(=O)N1Br`, the Potency entry in test [1], in test [2], in test [3], in [4], in [14] and in test [6] was “inactive” throughout. In addition, the Potency result in test [7], in test [8], in [9], in test [10], in test [12] and in test [15] was “inactive” throughout. The Potency entry in test [16], in test [17], in [20], in test [19] and in test [18] was “inactive” each time.
`CCN(CCC#N)c1ccc(N=Nc2c(Cl)cc([N+](=O)[O-])cc2Cl)cc1`: the Potency entry in test [1], in test [2], in [3], in test [4], in [5] and in [6] was “inactive” each time. The Potency entry in test [7], in test [8], in test [9], in test [10], in test [11] and in [12] was “inactive” throughout. Moreover, the Potency entry in test [13], in test [15], in test [16], in test [17], in [19] and in [18] was “inactive” throughout.
